# Measured values taken from PubChem BioAssay AID2685 (National Center for Advancing Translational Sciences (NCATS), 2010).
# The whole screen tested about 320,000 compounds, of which about 2,100 (0.66%) were called active. Another 53% or so got no clear call; they are omitted. Calls follow the shape of the dose curve; as a rule, active = well fitted inhibition curve with a large enough effect in the signal ratio, with a control signal flat (not every such curve was filed as active); inconclusive = small, poorly fitted or top-dose-only effect, or effect the other way, or a change in a side signal; inactive = flat fitted curve, though single readings scatter; the % refers to the signal ratio. The entries come from a sample that favours actives as a whole.
# Assay: qHTS Assay for Lipid Storage Modulators in Drosophila S3 Cells;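 as to cell number change: cells counted by Cell Tracker Red CMTPX staining in the red channel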; as to lipid storage change, negative = inhibition: % is scaled to controls: 0 for no effect and ±100 for the full control effect
# Details: BODIPY lipid droplet fluorescence, 18-24 h, cells fed with added oleic acid; cell number change: measured here: cell count max response; series mostly up to 46.1 µM; lipid storage change, negative = inhibition: at the top concentration
# Summary of the method: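 Drosophila S3 cells loaded with oleic acid (400 uM, as added) and compounds at several concentrations; lipid droplets imaged by 488-nm laser-scanning cytometry, 500–530 nm intensity and object ratio to cell channel. Percent activity normalized to 20 uM Triacsin C.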
# Potency is read from the fitted curve at half-maximal effect.
Structure (SMILES),"lipid storage change, negative = inhibition",cell number change [%],outcome,Potency
CC(=O)Nc1ccc2c(c1)nc(CCN1CCN(c3ccccn3)CC1)n2C,25.6% (inactive),-2.13,–,–
CCC1(C(=O)OC)NC(c2ccco2)C2C(=O)N(c3ccc(C)cc3)C(=O)C21 (stereo not given),–,-0.0174,–,29.1 µM (active)
CC(C)C(=O)Nc1ccc(-c2nc3ncccc3o2)cc1,-16.9% (inactive),0.493,–,–
CCN1C(=O)[C@H]2[C@@H](c3ccc(SC4CCCCC4)cc3)N[C@@](CC(C)C)(C(=O)OC)[C@H]2C1=O,–,–,–,8.2 µM (active)
CCNc1nc(NCC)n2c(SCC(=O)c3ccccc3Cl)nnc2n1,12.4% (inactive),–,–,–
O=C1CCc2cc(S(=O)(=O)NC3CCCCC3)cc3c2N1CC3,–,–,inactive [at 0.0737 µM],–
C=CCOc1cccc(C(=O)N2CCCC(CNS(=O)(=O)c3cccs3)C2)c1 (stereo not given),10.9% (inactive),11.7,–,–
Cc1sc2nc(-c3cccs3)oc(=O)c2c1C,0.745% (inactive),5.53,–,–
Cc1cc(C)cc(NC(=O)N2CCN(S(C)(=O)=O)CC2)c1,14.6% (inactive),5.38,–,–
CSc1ccc(S(=O)(=O)Nc2c(C)cccc2C)cc1,–,1.28,inactive,–
CCOC(=O)c1c(NC(=O)COC(=O)c2cc(OC)c(OC)cc2[N+](=O)[O-])sc(C)c1CC,7.82% (inactive),-0.918,–,–
COc1ccccc1C1NC(=O)NC(C)=C1C(C)=O (stereo not given),–,6.66,–,14.6 µM (active)
CN1CCN(NC(=S)Nc2ccccc2)CC1,-1.16% (inactive),5.3,–,–
CCOC(=O)CNC(=O)CSc1nc(Cc2cccs2)nc2ccccc12,-32.5% (inactive),-11.5,–,–
CCCCCOC(=O)CCN1C(=O)/C(=C2\SC(=S)N(CCC(=O)OCCCCC)C2=O)SC1=S,13.2% (inactive),-3.31,–,–
COc1ccc2[nH]cc(CCNS(=O)(=O)c3ccc(C)cc3)c2c1,-1.15% (inactive),2.67,–,–
O=C(CNc1cccc(S(=O)(=O)N2CCCC2)c1)Nc1ccc(F)c(F)c1,–,2.77,inactive,–
Cc1cc(C)n(-c2nnc(C)c(=O)[nH]2)n1,4.01% (inactive),–,–,–
CCc1ccccc1NC(=O)CN(c1ccc(OC)cc1OC)S(=O)(=O)c1ccccc1[N+](=O)[O-],–,-4.08,inactive,–
Cc1cccc(-c2ccc3ncnc(NCc4cc(C)cs4)c3c2)c1,–,8.79,inactive,–
CCOC(=O)c1n[nH]c(=O)c2ccccc12,6.78% (inactive),-14.5,–,–
CCCn1c(-c2cccc(F)c2)nc2c1c(=O)[nH]c(=O)n2Cc1ccccc1,–,13.3,inactive,–
O=C1Nc2cc(C(=O)NCCCN3CCCC3)ccc2S/C1=C\c1ccccc1,–,-4.94,inactive,–
Cc1oc(/N=C/c2ccccc2)c(C#N)c1C,–,0.993,inactive,–
COc1ccc(C2CC(c3ccccc3)=NN2C(=O)CSc2ncccn2)cc1 (stereo not given),–,-10.6,–,18.4 µM (active)
Cc1ccc(-c2ccc(S(=O)(=O)NCc3ccco3)cc2)cc1,12.3% (inactive),2.5,–,–
COc1ccc(CN(CC(=O)NC2CCCC2)C(=O)CCC(=O)Nc2cc(C)on2)cc1,6.13% (inactive),2.01,–,–
